Screening results deposited in PubChem by several laboratories.
Compounds with a hit are over-represented: about 3.5% of the library has one in this group of screens.
BJeLR lethal: MLPCN primary cell-based screen for lethality selective to Ras in HRASV12 cells; BJeLR (HRASV12) viability, CellTiter-Glo ATP luminescence, 48 h; 300,000 compounds, 0.17% hits; inhibition, % (test concentration not listed); AID 1554, 2009; in the data active = inhibition above about 50%; inconclusive = no clear call, values can overlap the other calls
Bead autofluor: flagged as autofluorescent in microsphere protease counterscreen; fluorescence intensity (no concentration beside the values); 360,000 compounds, 3.1% hits; compound autofluorescence counterscreen, microsphere flow cytometry; hits give high values; in the data active = fluorescence intensity above about 16000; inconclusive = no clear call, values can overlap the other calls
BoNT F protease: BoNT/F light chain protease inhibitors, primary screen, biochemical, flow cytometry, MLPCN library. Botulinum neurotoxin type F light chain protease (Clostridium botulinum). Multiplex microsphere protease cleavage assay. inhibition, % at 10 µM. 360,000 compounds, 0.22% hits. AID 588497, 2011; in the data active = inhibition above about 35%, passing the limit was not always enough; inconclusive = no clear call, values can overlap the other calls; note: plate controls were buffer without enzyme for full effect and enzyme alone for no effect
BoNT A protease: BoNT/A light chain protease inhibitors, primary screen, biochemical, flow cytometry, MLPCN library. inhibition, % at 10 µM. multiplex microsphere protease substrate cleavage. 360,000 compounds, 0.17% hits. AID 588499, 2011; note: plate controls were buffer without enzyme for full effect and enzyme alone for no effect
Anthrax LF inh2: Bacillus anthracis LF protease inhibitors, primary screen, biochemical, multiplex microsphere, MLPCN library; multiplex microsphere protease cleavage assay; Lethal factor (Bacillus anthracis), P15917; inhibition, % at 10 µM; AID 588501, 2011; 360,000 compounds, 0.12% hits; note: plate controls were buffer without enzyme for full effect and enzyme alone for no effect
Target sequence (P15917 whole entry, looked up): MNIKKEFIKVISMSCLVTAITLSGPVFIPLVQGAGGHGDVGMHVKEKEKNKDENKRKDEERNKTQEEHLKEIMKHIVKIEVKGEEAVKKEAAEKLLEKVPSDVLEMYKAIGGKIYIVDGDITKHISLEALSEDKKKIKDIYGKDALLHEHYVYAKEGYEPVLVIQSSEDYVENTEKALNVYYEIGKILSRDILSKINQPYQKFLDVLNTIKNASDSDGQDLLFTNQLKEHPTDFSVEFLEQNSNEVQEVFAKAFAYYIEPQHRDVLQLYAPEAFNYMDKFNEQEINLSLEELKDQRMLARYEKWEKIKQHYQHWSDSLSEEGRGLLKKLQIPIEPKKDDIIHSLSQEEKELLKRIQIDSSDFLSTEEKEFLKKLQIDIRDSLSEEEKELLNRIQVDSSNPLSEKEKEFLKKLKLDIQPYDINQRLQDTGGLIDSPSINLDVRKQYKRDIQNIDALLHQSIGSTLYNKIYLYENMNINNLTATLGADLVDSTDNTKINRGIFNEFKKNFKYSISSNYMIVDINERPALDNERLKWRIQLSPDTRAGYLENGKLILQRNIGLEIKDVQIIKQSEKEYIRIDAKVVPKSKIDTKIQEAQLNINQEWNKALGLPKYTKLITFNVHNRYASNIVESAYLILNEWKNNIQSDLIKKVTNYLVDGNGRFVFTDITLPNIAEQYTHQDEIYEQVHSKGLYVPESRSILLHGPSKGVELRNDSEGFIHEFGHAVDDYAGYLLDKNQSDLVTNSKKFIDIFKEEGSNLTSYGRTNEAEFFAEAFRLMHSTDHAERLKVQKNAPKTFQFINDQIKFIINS
Numbers without * were called inactive; ? = inconclusive; nt = not tested or not shown. Cut-off read from the data, not from the text of the source, unless noted: active = inhibition above about 30%; inconclusive = no clear call, values can overlap the other calls; inactive = below that.

SMILES	BJeLR lethal	Bead autofluor	BoNT F protease	BoNT A protease	Anthrax LF inh2
CCOC(=O)C1(S(=O)(=O)c2ccccc2)CCN(Cc2ccc(Cl)cc2)CC1	-6	10699	-14	0	-5
CC(/C=N/n1c(-c2cccnc2)n[nH]c1=S)=C\c1ccccc1	2	16837*	-1	0	-1
CCCCNC(=O)C1(C)CCN1C(=O)c1csnn1 (configuration not stated)	nt	2993	4	0	2
Cn1nnnc1SCc1ccccc1F	-2	22071*	-1	0	-1
O=C(Nc1cccc(C(F)(F)F)c1)c1csc([C@@H]2O[C@H](CO)[C@H](O)[C@H](O)[C@H]2O)n1	nt	3885	-8	-1	-3
O=S1(=O)CCC(NS(=O)(=O)/C=C/c2ccccc2)C1 (configuration not stated)	-4	22642*	0	1	0
O=C(c1sc2ccccc2c1Cl)N1CCC2(CC1)OCCO2	0	21877*	-6	?	-3
CCc1cc(-c2n[nH]c(=S)n2-c2cccc(C)c2)cs1	-3	18843*	11	11	-9
O=C(Nc1nnc([C@@H]2C[C@H](O)[C@@H](CO)O2)s1)Nc1ccccc1C(F)(F)F	nt	3736	1	0	7
O=[N+]([O-])c1ccc(N2CCNCC2)cc1Sc1nc2ccccc2[nH]1	14	2294	-9	0	0
O=C(CC(c1ccccc1)c1ccccc1O)NCc1ccccc1Cl (configuration not stated)	-19	2466	-7	0	-1
O=C1CC(N(C(=O)c2ccco2)c2cccc(Cl)c2)C(=O)N1c1cccc(Cl)c1 (configuration not stated)	0	11735	-4	0	0
CCc1nnc(NC(=O)CSc2nnc(-c3cc4ccccc4cc3O)n2CC)s1	7	8463	-7	0	-2
CCOC(=O)c1c(-c2ccc(C)o2)csc1NC(=S)NC(=O)c1cccs1	2	2109	-7	-1	-1
CCOC(=O)c1cc(CC)sc1NC(=O)Cc1ccccc1	2	20942*	-3	?	-4
COc1ccc(C(=O)OCC(=O)NCC2CCCO2)cc1S(=O)(=O)N1CCCc2ccccc21 (configuration not stated)	-1	4631	2	-1	-1
COc1cc(Br)cc(CN2CCN(C)CC2)c1O	1	22111*	6	?	0
COC(=O)c1cc(NC(=O)CSc2nncn2C)cc(C(=O)OC)c1	-14	20871*	1	-1	-2
CCn1ncc(C2=NOC(C(=O)NCc3ccc(Cl)cc3)C2)c1C (configuration not stated)	14	21413*	3	2	3
CC(C)n1c(SCC(=O)N2CCCC2)nc2c1c(=O)n(C)c(=O)n2C	-6	5466	-7	0	2
Cc1ccc(CNC(=O)CN2C(=O)C3(OCCCO3)c3ccccc32)cc1	23	11499	40*	38*	-21
Cc1ccc2nc(NC(=O)CNS(=O)(=O)c3ccc(Br)s3)sc2c1	-4	21835*	5	6	0
COc1ccc2nc(NC(=O)CSc3nnc4n3C(C)(C)Cc3ccccc3-4)sc2c1	4	16715*	6	10	-12
CCOC(=O)N1CCN(C(=O)COc2ccc(S(=O)(=O)NCc3ccccc3)cc2)CC1	-2	17159*	-1	-1	-2
O=C(NCc1ccc(F)cc1)c1cc(-c2ccco2)on1	-17	23399*	-6	-3	-2
SMILES	BJeLR lethal	Bead autofluor	BoNT F protease	BoNT A protease	Anthrax LF inh2
C(=NNc1ccc2ccccc2n1)c1ccccn1	nt	5722	-13	-1	-1
CC(N=Cc1cccc(O)c1O)c1ccccc1 (configuration not stated)	1	22938*	-1	0	2
CC(=O)O[C@@H]1C[C@@]2(C)[C@@H](CC[C@H]2[C@@H](C)/C=C\CC(C)C)C2=C[C@@H](O)[C@@]3(O)C[C@@H](O)[C@H](O)C[C@]3(CO)[C@]21O	nt	5024	-4	-1	-2
O=C(Nc1ccc(F)cc1)C1CCCN(C2=NS(=O)(=O)c3ccccc32)C1 (configuration not stated)	nt	6596	3	1	-4
Cc1cnc(C(=O)OCC(=O)C23CC4CC(CC(C4)C2)C3)cn1	1	4842	-2	-3	1
COC(=O)C1=C(C)N(Cc2ccc(OC)cc2)C(=O)C1	-1	20549*	-3	-2	-6
N#Cc1cccc(C=C(C(=O)c2ccccc2)c2ccccc2)c1	nt	4856	-21	-1	-13
O=C1c2cccc3cc([N+](=O)[O-])cc(c23)C(=O)N1CCN1CCCC1	96*	3557	-7	-2	-3
CC(C)CNS(=O)(=O)c1ccc2c(c1)OCCO2	2	24162*	0	-2	-1
O=C1c2ccccc2C2N1CCCN2C(=O)c1sc2ccccc2c1Cl (configuration not stated)	nt	3639	-3	1	-6
O=C1c2cc(S(=O)(=O)NCCCO)ccc2-c2ccc(S(=O)(=O)NCCCO)cc21	-8	21753*	1	3	-1
O=C1C=CCC(/C=C/c2ccccc2)O1 (configuration not stated)	22	nt	nt	nt	nt
CN(C)c1ccc(CN(C(=O)C2COc3ccccc3O2)C2CCS(=O)(=O)C2)cc1 (configuration not stated)	1	19479*	0	0	-4
COc1cccc(C(=O)N2CCCC(c3nc(-c4cccs4)no3)C2)c1 (configuration not stated)	7	10849	1	0	-2
O=C(CCc1ccccc1)Nc1cccnc1Cl	9	3754	66*	5	?
COc1cccc(CN2CCN(C(=O)c3cccc(OC)c3)CC2)c1	-5	3553	3	0	18
CN1CCN(C(=O)c2ccc3ccccc3c2)CC1	-19	23924*	3	0	1
CCOc1ccc(NC(=O)CC2C(=O)N(c3ccccc3)C(=O)N2Cc2ccccn2)cc1 (configuration not stated)	1	22858*	5	?	-1
O=C(Nc1ccccc1C(=O)N1CCCCCC1)c1ccc(Cl)cc1	1	4943	2	-1	2
COc1cccc(NC(=O)c2cc(-c3cccnc3)nc3c(Cl)cccc23)c1	-1	15951	1	2	-2
c1ccc(-c2nnc(-c3ccccn3)c(-c3ccccn3)n2)nc1	-3	5994	0	0	1
O=C1COc2ccc(-c3csc(=Nc4ccc(OC(F)F)cc4)n3CC3CCCO3)cc2N1 (configuration not stated)	3	18135*	4	4	-11
CCCCn1c(=O)[nH]c(=O)c2c(C(=O)OCC)cc(-c3ccc(OC(F)F)cc3)nc21	0	4606	-4	-1	-1
CS(=O)(=O)N(CC(=O)NCCc1ccccc1)C1CCCCC1	-10	18975*	7	5	0
